# Source: PubChem BioAssay (NCI)
# The panel holds about 79,000 compounds, 15% with a hit somewhere; the sample as a whole holds those more often. Active and inactive are the calls of the source. Cut-off read from the data, not from the text of the source: active = growth inhibition above about 70%; inactive = the rest.
# What was measured:
# [1] = NCI Yeast Anticancer Drug Screen. Data for the rad50 strain (AID 155);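 note: 0% = growth of vehicle-only cultures of the same strain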; conditions: S. cerevisiae rad50 strain growth inhibition; at 50.0 µM; active compounds read high
# Outline: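 Vehicle-treated cultures provide the reference for the growth inhibition reported for compound-exposed, repair-deficient yeast.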
# [2] = NCI Yeast Anticancer Drug Screen. Data for the mec2-1 strain (AID 157); conditions: S. cerevisiae mec2-1 strain, at 50.0 µM, active compounds read high
# Outline: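 Each compound was tested on mec2-1 yeast, a strain altered in DNA damage repair or cell cycle control. Growth inhibition is reported relative to vehicle.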
# [3] = NCI Yeast Anticancer Drug Screen. Data for the sgs1 mgt1 strain (AID 161);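 note: 0% = growth of cultures given vehicle only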; conditions: S. cerevisiae sgs1 mgt1 strain, at 50.0 µM, active compounds read high
# Outline: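 Inhibition of yeast growth, normalised to vehicle-treated controls, is reported for a strain bearing genetic alterations in DNA damage repair.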
# [4] = NCI Yeast Anticancer Drug Screen. Data for the cln2 rad14 strain (AID 165);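 note: 0% = growth equal to vehicle treated cultures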; conditions: S. cerevisiae cln2 rad14 strain, at 50.0 µM, active compounds read high
# Outline: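 Test compounds were added to cln2 rad14 yeast cultures; inhibition of growth was then determined by comparison with vehicle treatment.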
# [5] = NCI Yeast Anticancer Drug Screen. Data for the bub3 strain (AID 167); conditions: S. cerevisiae bub3 mutant strain, at 50.0 µM, active compounds read high
# Outline: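 Mutant yeast screening strain plus compound; vehicle-treated cultures serve as the 0% inhibition reference.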
# [6] = NCI Yeast Anticancer Drug Screen. Data for the mlh1 rad18 strain (AID 175); conditions: S. cerevisiae mlh1 rad18 strain growth inhibition; at 50.0 µM; active compounds read high
# Outline: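 Inhibition values reflect reduced growth of mutant yeast versus vehicle-treated controls following compound exposure; the mutations affect DNA damage repair.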
SMILES,growth inhibition [1],growth inhibition [2],growth inhibition [3],growth inhibition [4],growth inhibition [5],growth inhibition [6]
O=C1OC(c2ccccc2)=N/C1=C/N1CCCC1C(=O)O (configuration not stated),-1% (inactive),5.6% (inactive),15.9% (inactive),10.1% (inactive),-4.4% (inactive),-6.3% (inactive)
CCCCC1(C#Cc2ccccc2)Sc2ccccc2N1C (configuration not stated),-9.9% (inactive),-8.45% (inactive),9.25% (inactive),-21.9% (inactive),-7.9% (inactive),2.25% (inactive)
O=C(CCSCCC(=O)N/N=C/c1ccccc1F)N/N=C\c1ccccc1F,22.6% (inactive),10.7% (inactive),38.1% (inactive),27.4% (inactive),24.4% (inactive),21.8% (inactive)
CCN(CC)CCOc1ccc(/C=C(\C#N)c2ccc(OCCN(CC)CC)cc2)cc1,56.5% (inactive),28.6% (inactive),30.4% (inactive),56% (inactive),24.1% (inactive),18% (inactive)
O=C(CC(c1ccccc1)C1CCCN(c2ccccc2)S1(=O)=O)c1ccccc1 (configuration not stated),26.6% (inactive),1.2% (inactive),11.1% (inactive),16.9% (inactive),-3.05% (inactive),23.1% (inactive)
O=C(N/C(=C/c1ccc(Cl)cc1)c1nc2ccccc2c(=O)n1Nc1ccc([N+](=O)[O-])cc1[N+](=O)[O-])c1ccccc1,-19% (inactive),-5% (inactive),-19.7% (inactive),0.3% (inactive),-21.6% (inactive),-17.5% (inactive)
CC(C)COCC1COC2(OCC(C)(C)C2OC(=O)Nc2ccccc2)O1 (configuration not stated),5.55% (inactive),-0.6% (inactive),-12.4% (inactive),-5.6% (inactive),5.95% (inactive),17.6% (inactive)
Cc1cc(=O)c2cc(Cc3ccc(N)cc3)ccc2[nH]1,8.35% (inactive),-16.7% (inactive),-8% (inactive),3.05% (inactive),-3.45% (inactive),0.65% (inactive)
Cc1cc(Cl)ccc1C1OC(=O)c2c1ccc1ccccc21 (configuration not stated),16.9% (inactive),6.8% (inactive),-6.25% (inactive),15.6% (inactive),7.5% (inactive),13.8% (inactive)
O=[N+]([O-])c1cccc(S(=O)(=O)SSS(=O)(=O)c2cccc([N+](=O)[O-])c2)c1,16.6% (inactive),18.1% (inactive),55.9% (inactive),20.8% (inactive),5.75% (inactive),28.2% (inactive)
C/C(=N/Nc1ccc([N+](=O)[O-])cc1[N+](=O)[O-])C1CC2CCC1C2 (configuration not stated),-17.4% (inactive),2.05% (inactive),2.1% (inactive),-4.3% (inactive),3% (inactive),-16.6% (inactive)
O=[N+]([O-])c1ccc(Nc2ccccc2)c2nonc12,-22.2% (inactive),4.45% (inactive),-0.1% (inactive),26.4% (inactive),13.8% (inactive),29.4% (inactive)
O=C(Nc1ccccc1Cl)NC1CCCCC1,5.1% (inactive),-0.55% (inactive),5.35% (inactive),18.7% (inactive),17.1% (inactive),5.8% (inactive)
O=C(Nc1ccc(Cl)c(Cl)c1)Oc1ccc2ccccc2c1,13.4% (inactive),24.9% (inactive),34.5% (inactive),-0.35% (inactive),4.1% (inactive),61.1% (inactive)
O=[N+]([O-])c1ccc(C[Se]c2ncnc3c2ncn3C2OC(CO)C(O)C2O)cc1 (configuration not stated),-15.1% (inactive),-7% (inactive),13.6% (inactive),-32.2% (inactive),0.6% (inactive),-8.35% (inactive)
CCCCCCCCCCCCS(=O)(=O)CC(=O)O,-8.65% (inactive),7.9% (inactive),8.15% (inactive),-84.2% (inactive),29.4% (inactive),9.05% (inactive)
CCCCCCCCCCCCCCCCCC(=O)N/N=C/c1ccccc1OC,7.05% (inactive),11.9% (inactive),9.25% (inactive),-1.6% (inactive),-2.05% (inactive),28.1% (inactive)
O=C(COCC(=O)N/N=C/c1c(O)ccc2ccccc12)N/N=C/c1c(O)ccc2ccccc12,-2% (inactive),-13% (inactive),-5.25% (inactive),-8.25% (inactive),-1% (inactive),6.9% (inactive)
CC1=NN(C(=O)CC(=O)Nc2ccccc2Cl)C(=O)C1N=Nc1ccc(C(=O)O)cc1 (configuration not stated),-3.35% (inactive),-6.85% (inactive),6.75% (inactive),-9.75% (inactive),-5.6% (inactive),17.8% (inactive)

SMILES,growth inhibition [1],growth inhibition [2],growth inhibition [3],growth inhibition [4],growth inhibition [5],growth inhibition [6]
Cc1ccc(/C(=C/CN2CC3CCC(CC3)C2)c2ccccc2)cc1,-1.15% (inactive),-4.5% (inactive),11.9% (inactive),-14.3% (inactive),10.4% (inactive),-13.8% (inactive)
CCC1Cc2ccccc2OC1=O (configuration not stated),10.9% (inactive),-3.6% (inactive),-1.95% (inactive),-7.7% (inactive),7.9% (inactive),1.55% (inactive)
Cc1cc(S(=O)(=O)Nc2n[nH]c(Nc3ccccc3)n2)c(SSc2cc(Cl)c(C)cc2S(=O)(=O)Nc2n[nH]c(Nc3ccccc3)n2)cc1Cl,12.2% (inactive),37.8% (inactive),4.95% (inactive),11.9% (inactive),12% (inactive),18.2% (inactive)
O=C(c1ccc(-c2ccccc2)cc1)N(C(=O)c1cc(N2CCOCC2)ccn1)c1ccc([N+](=O)[O-])cc1,43% (inactive),17.8% (inactive),45.8% (inactive),22.9% (inactive),-5.6% (inactive),8.6% (inactive)
O=C(Nn1c(=S)[nH][nH]c1=S)c1ccccc1,17.1% (inactive),-4.05% (inactive),-2.35% (inactive),-12.2% (inactive),-14.5% (inactive),21.4% (inactive)
CCO/C([O-])=C(\C=N\S(=O)(=O)c1ccc(C)cc1)[n+]1ccccc1,8.8% (inactive),13.8% (inactive),5.1% (inactive),-20.2% (inactive),-3.85% (inactive),2.65% (inactive)
CC(C)(CS(C)(=O)=O)C(=O)O,2.5% (inactive),-18.9% (inactive),3.05% (inactive),-7.55% (inactive),-2.05% (inactive),4.65% (inactive)
CC1SCCNC1=O (configuration not stated),-2.1% (inactive),-1.5% (inactive),-0.1% (inactive),7.3% (inactive),4% (inactive),-16.9% (inactive)
Cc1cc(C)c(NC(=O)Nc2ccccc2F)cc1C,18.7% (inactive),19.6% (inactive),14.3% (inactive),24.7% (inactive),33.1% (inactive),8.85% (inactive)
O=C(O)COc1cccc([N+](=O)[O-])c1,3% (inactive),-10.3% (inactive),-9.9% (inactive),-62.5% (inactive),-5% (inactive),-17.4% (inactive)
Cc1c2ccn3c(=O)c4ccccc4cc3c2c(C)c2c1[nH]c1ccccc12,56.1% (inactive),15.2% (inactive),9.45% (inactive),16.7% (inactive),21.8% (inactive),26.6% (inactive)
COc1ccc(N(Cc2ccccc2)c2nn[nH]n2)cc1,13.9% (inactive),-18.4% (inactive),-3.3% (inactive),11.6% (inactive),-5.6% (inactive),-19.8% (inactive)
CCCCCC(=O)OCCOCCOC,33.7% (inactive),-2.9% (inactive),29.6% (inactive),0.25% (inactive),2.25% (inactive),29.3% (inactive)
CC1(C)OC(C)(C)c2c1nnc(-c1cccc([N+](=O)[O-])c1)[n+]2[O-],-19.5% (inactive),-26.2% (inactive),18.6% (inactive),1.3% (inactive),11.6% (inactive),-3.55% (inactive)
CC(=O)Nc1cc(C)c(C)cc1[N+](=O)[O-],-2.5% (inactive),-16.6% (inactive),-9.45% (inactive),3.3% (inactive),-27.1% (inactive),-11.7% (inactive)
Nc1cc2c3c(cccc3c1Br)C(=O)OC2=O,99.5% (active),99.8% (active),99.7% (active),99.3% (active),99.7% (active),99.5% (active)
CCN(CC)CCC1(C(N)=O)Cc2ccccc2N(CC)c2ccccc21 (configuration not stated),13.6% (inactive),10.6% (inactive),8.7% (inactive),-2.6% (inactive),6.4% (inactive),1.85% (inactive)
C[C@H]1C(=O)OCN1C(=O)OCc1ccccc1,0.05% (inactive),16.4% (inactive),12.3% (inactive),-6% (inactive),12.6% (inactive),-0.5% (inactive)
